Among the data in PubChem BioAssay are z-score and composite z-score values, retold here.

Active and inactive are the calls of the source.

A short description of assay [1]: compound effects on lung adenocarcinoma cell viability – A549, calcein-AM fluorescence, 48 h, basal, profiling panel (AID 1162). Also: test concentration not given here. To be noted: higher = more signal.
The nature of assay [2]: compound effects on differentiated 3T3-L1 adipocyte viability – cell-based, 3T3-L1 adipocytes, calcein-AM fluorescence, 48 h, basal, profiling panel (AID 1163). Also: test concentration not given here. To be noted: 3T3-L1 adipocytes viability, higher = more signal.
A short description of assay [3]: compound effects on hepatocellular carcinoma cell viability – HepG2, calcein-AM fluorescence, 48 h, basal, profiling panel (AID 1164). Also: test concentration not given here. The following applies: higher = more signal.
A short description of assay [4]: compound effects on multiple myeloma cell viability – MM1S, calcein-AM fluorescence, 48 h, basal, profiling panel (AID 1165).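 Also: viability of MM1S multiple myeloma cells under basal unstimulated conditions; test concentration not given here.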 The following applies: higher = more signal.
Assay [5] can be described thus: calcein-AM signal in unstimulated myeloma cells – cell-based, calcein-AM fluorescence, 48 h, PK04 Diversity Set, profiling panel (AID 1166).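 Also: cells grown under basal conditions without added stimulus; test concentration not given here.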 To be noted: RPMI8226 myeloma viability, higher = more signal.
Assay [6] can be described thus: JC-1 mitochondrial signal, unstimulated HepG2 cells – cell-based, JC-1 fluorescence, 24 h, 100 nL compound, profiling panel (AID 1167). Also: test concentration not given here. The following applies: HepG2 mitochondrial potential, higher = more signal.
Assay [7] is described as follows: JC-1 mitochondrial signal, unstimulated adipocytes – cell-based, JC-1 fluorescence, 3T3-L1 adipocytes, 24 h, 100 nL compound, profiling panel (AID 1168). Also: test concentration not given here. To be noted: JC-1 mitochondrial fluorescence, higher = more signal, called active from +8 up or from −8 down.
Assay [8] can be described thus: JC-1 mitochondrial signal, unstimulated myeloma cells – cell-based, JC-1 fluorescence, RPMI8226, 24 h, 100 nL compound, profiling panel (AID 1169). Also: test concentration not given here. The following applies: JC-1 mitochondrial potential fluorescence, higher = more signal.
Assay [9] in a line: JC-1 mitochondrial signal, unstimulated MM1S myeloma – cell-based, JC-1 fluorescence, 24 h, 100 nL compound, profiling panel (AID 1170). Also: test concentration not given here. To be noted: MM1S mitochondrial potential, higher = more signal.
The nature of assay [10]: resazurin metabolic signal in A549 cells – cell-based, resazurin fluorescence, 24 h, PK04 Diversity Set, profiling panel (AID 1171). Also: test concentration not given here. To be noted: A549 viability, higher = more signal, called active from +8 up or from −8 down.
Assay [11] in a line: resazurin metabolic signal in HepG2 cells – cell-based, resazurin fluorescence, 24 h, PK04 Diversity Set, profiling panel (AID 1172). Also: test concentration not given here. To be noted: HepG2 viability, higher = more signal.
Assay [12] in a line: budding yeast growth changes without added modifier – OD600, strain BY4716, 24 h, basal condition, primary screen (AID 1173). The following applies: S. cerevisiae BY4716 growth, OD600, 24 h; higher = more signal, called active from +8 up or from −8 down.
Assay [13] is described as follows: viability profiling in MM1S myeloma cells – cell-based, resazurin fluorescence, basal, 24 h, PK04 Diversity Set, profiling panel (AID 1174). Also: test concentration not given here. The following applies: higher = more signal, called active from +8 up or from −8 down. (In general: The colour change of resazurin is a common sign of viable cells or microbes.)
Assay [14] deals with Dihydroorotate dehydrogenase (quinone), mitochondrial (Plasmodium falciparum (isolate 3D7)) (UniProt Q08210). As to the kind of experiment: inhibition of P. falciparum DHODH – biochemical, C-terminal His tag, absorbance 600 nm, primary screen (AID 1175).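 Also: recombinant parasite enzyme with a five histidine tag at its C terminus; test concentration not given here.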 The following applies: PfDHODH enzyme, DCIP absorbance 600 nm; higher = more signal, called active from +8 up or from −8 down.

The nature of assay [15]: growth modulation of vineyard yeast isolate – strain RM11-1a, OD600, basal, 24 h, primary screen (AID 1177).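 Also: cultures grown under basal conditions with no added stressor; test concentration not given here.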 To be noted: S. cerevisiae RM11-1a growth, OD600, 24 h; higher = more signal, called active from +8 up or from −8 down.
Assay [16] is described as follows: growth of efflux-deficient E. coli DRC39 – strain DRC39, OD650, 24 h, E. coli filamentation inducers, primary screen (AID 1178).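 Also: growth measured as culture turbidity by optical density at 650 nm; test concentration not given here.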 To be noted: E. coli DRC39 acrAB, higher = more signal, called active from +8 up or from −8 down.
The nature of assay [17]: growth of efflux-deficient E. coli DRC39 – strain DRC39, OD650, 48 h, E. coli filamentation inducers, primary screen (AID 1179).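 Also: screen aims at cell division blockers that make cells filament.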 The following applies: E. coli DRC39 delta-acrAB growth, higher = more signal, called active from +8 up or from −8 down.
The nature of assay [18]: viability profiling in RPMI8226 myeloma cells – cell-based, resazurin fluorescence, basal, 24 h, PK04 Diversity Set, profiling panel (AID 1180).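 Also: RPMI8826 multiple myeloma cell line at 5000 cells per well; test concentration not given here.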 To be noted: higher = more signal.
The target of assay [19] is E3 ubiquitin-protein ligase XIAP (Homo sapiens) (UniProt P98170). As to the kind of experiment: small molecules binding XIAP protein – biophysical, small-molecule microarray, fluorescence 635 nm, primary screen (AID 1181).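 Also: score merges 667 nm emission and signal to noise over triplicate slides.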 The following applies: higher = more signal.
Chain of E3 ubiquitin-protein ligase XIAP (Homo sapiens) (P98170 whole entry, looked up): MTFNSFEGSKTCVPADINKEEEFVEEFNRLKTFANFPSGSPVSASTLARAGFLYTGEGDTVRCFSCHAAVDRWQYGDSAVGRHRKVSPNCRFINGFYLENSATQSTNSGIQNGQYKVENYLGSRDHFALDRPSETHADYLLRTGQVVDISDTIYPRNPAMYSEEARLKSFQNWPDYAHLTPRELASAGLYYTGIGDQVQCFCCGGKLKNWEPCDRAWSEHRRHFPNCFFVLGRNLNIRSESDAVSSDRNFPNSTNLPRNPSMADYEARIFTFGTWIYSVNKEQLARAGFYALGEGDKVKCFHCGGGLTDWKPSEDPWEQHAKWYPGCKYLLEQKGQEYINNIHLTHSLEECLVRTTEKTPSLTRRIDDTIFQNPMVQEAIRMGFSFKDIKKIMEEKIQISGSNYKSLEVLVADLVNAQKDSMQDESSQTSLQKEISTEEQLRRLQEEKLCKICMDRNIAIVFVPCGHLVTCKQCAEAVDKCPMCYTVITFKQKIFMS

Chain of Dihydroorotate dehydrogenase (quinone), mitochondrial (Plasmodium falciparum (isolate 3D7)) (Q08210 whole entry, looked up): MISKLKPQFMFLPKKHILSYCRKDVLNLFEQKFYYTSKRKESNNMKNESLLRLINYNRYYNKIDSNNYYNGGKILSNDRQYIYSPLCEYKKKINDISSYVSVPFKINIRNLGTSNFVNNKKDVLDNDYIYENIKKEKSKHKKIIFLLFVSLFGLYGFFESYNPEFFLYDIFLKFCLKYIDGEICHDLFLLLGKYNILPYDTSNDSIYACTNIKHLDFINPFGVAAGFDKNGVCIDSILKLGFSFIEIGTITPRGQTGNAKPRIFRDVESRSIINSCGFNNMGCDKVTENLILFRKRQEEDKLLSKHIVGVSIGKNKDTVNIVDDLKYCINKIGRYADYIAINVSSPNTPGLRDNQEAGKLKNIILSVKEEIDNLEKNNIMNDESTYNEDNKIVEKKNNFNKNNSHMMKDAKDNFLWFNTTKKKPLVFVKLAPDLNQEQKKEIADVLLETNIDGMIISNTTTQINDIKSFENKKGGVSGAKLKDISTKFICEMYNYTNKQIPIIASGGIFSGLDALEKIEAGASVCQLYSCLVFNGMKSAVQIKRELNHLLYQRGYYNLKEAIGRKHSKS

For `Cc1ccc(S[C@]2(C(=O)O)CC(=O)N(Cc3ccccc3)[C@@H]2c2ccc(CO)cc2)cc1`, the z-score in [1] was 0.633; in [2], -0.671; in assay [3], -0.18; in [4] it was -0.476; in [5] it was 0.607; in [6], 0.536. The z-score was 0.923 (inactive) in assay [7]; 0.118 in [8]; -0.418 in assay [9]; 0.477 (inactive) in assay [10]; 1.06 in [11]; -3.67 (inactive) in [12]. Besides, the z-score was 1.6 (inactive) in [13]; -1.14 (inactive) in [15]; 0.537 (inactive) in assay [16]; 0.612 (inactive) in assay [17]; 0.512 in assay [18]. Moreover, the composite z-score is -0.891 (inactive) in [14] and 0.123 in [19].

Turning to `COCCOC(=O)N1C(=O)[C@@]2(c3ccccc31)[C@H](C(=O)N1CCc3cc(OC)c(OC)cc3C1)[C@H]1C(=O)O[C@H](c3ccccc3)[C@H](c3ccccc3)N1[C@@H]2c1ccccc1OCCO`, the z-score is 1.57 in [1]; 1.3 in [2]; -0.478 in assay [3]; -1.2 in assay [4]; -0.222 in assay [5]; 1.24 in [6]. Moreover, the z-score in [7] was 0.407 (inactive); in assay [8] it was -0.181; in [9], -0.238; in [10], 0.725 (inactive); in assay [11], 0.223; in [12] it was 1.03 (inactive). Further, the z-score in [13] is -0.517 (inactive); in [15], -0.446 (inactive); in assay [16], 0.659 (inactive); in [17] it was 1.31 (inactive); in [18], 0.673. For the same compound, the results for the composite z-score in assay [14] and in [19] were -1.85 (inactive) and -0.042, respectively.

Take `CO[C@H]1COC(=O)[C@H](C)NC(=O)CC=C[C@@H](C)[C@H](NS(=O)(=O)c2ccc(C)cc2)COC(=O)[C@@H](OCc2ccccc2)C=C[C@@H]1C`: the z-score in assay [1] is 0.0987; in assay [2] it was 0.901; in assay [3], 0.0331; in assay [4], -0.31; in [5] it was 0.102; in assay [6], 1.04. In addition, the z-score was 0.315 (inactive) in assay [7]; -0.729 in assay [8]; 1.02 in [9]; 0.559 (inactive) in assay [10]; 0.618 in [11]; 0.156 (inactive) in assay [12]. The z-score is 1.03 (inactive) in assay [13]; 1.25 (inactive) in assay [15]; 0.292 (inactive) in [16]; 0.104 (inactive) in [17]; 0.775 in assay [18]. For the same compound, the composite z-score in assay [14] was 0.604 (inactive); in assay [19], -0.0123.

In the case of `COc1cccc([C@H]2N[C@H](C(=O)O)CC[C@@H]2C)c1`, the z-score is 0.0912 in assay [1]; 2.03 in assay [2]; -0.175 in assay [3]; 0.543 in assay [4]; -1.36 in [5]; 1.16 in assay [6]. The z-score in [7] was 0.75 (inactive); in assay [8], -0.358; in [9] it was 0.632; in [10], -0.336 (inactive); in assay [11] it was -0.104; in assay [12], -1.03 (inactive). In addition, the z-score is 0.975 (inactive) in [13]; -0.393 (inactive) in assay [15]; -0.914 (inactive) in assay [16]; -0.83 (inactive) in assay [17]; 0.761 in assay [18]. Further, the figures for the composite z-score in assay [14] and in [19] were -2.33 (inactive) and 0.169, respectively.

For `CCN1C(C)=C(C(=O)OC)[C@@H](c2ccccc2)N2C(=O)[C@@]3(C(=O)OC)O[C@@]12[C@@H]1C(=O)CCC[C@@H]13`, the z-score in assay [1] is -0.195; in [2] it was 0.955; in assay [3], -0.369; in [4] it was 0.853; in assay [5] it was 0.476; in assay [6], 0.638. Also, the z-score in assay [7] was 0.881 (inactive); in assay [8], 0.538; in assay [9], 0.29; in assay [10], 0.282 (inactive); in [11], 0.584; in assay [12] it was -0.99 (inactive). Also, the z-score in [13] was 1.03 (inactive); in [15], 0.989 (inactive); in assay [16], -0.275 (inactive); in assay [17], -0.0144 (inactive); in [18], 0.835. Also, the results for the composite z-score in assay [14] and in assay [19] were -1.39 (inactive) and 0.111, respectively.
